# The list is not random: actives were taken first. Their share in the collection is about 7.3%.
# Rab9 prom act – activates the Rab9 promoter; Huh7 Rab9 promoter-luciferase reporter, luminescence, 24 h; Potency, µM (highest dose often 9.22 µM), most hits filed as activators; 320,000 compounds, 2.8% hits; AID 485297; further: nearly all actives have a fitted effect of over 60% in size
#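 Steps: seed 1500 Huh7 Rab9-luc cells per well, rest 2 h at 37 °C; add compound in DMSO; incubate 24 h; add luciferase reagent, 10 min ambient; read luminescence.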
# uPA generation – cell surface uPA generation inhibition; cell surface uPA generation assay, qHTS; Potency, µM (titrated, usually from 38.3 µM), usual class: inhibitors; 330,000 compounds, 0.31% hits; active means well fitted inhibition curve with a large enough effect; inconclusive means small, poorly fitted or top-dose-only effect; inactive means no such curve, though single readings can be large or run the other way; tested in mouse RAW 264.7 cells; further: nearly all actives have a fitted effect of over 55% in size
# NPC1 prom act – activates the NPC1 promoter; 320,000 compounds, 2.4% hits; Huh7 NPC1 promoter luciferase reporter, 24 h; AID 485313; Potency, µM (titrated, usually from 9.22 µM), actives largely listed as activators; further: nearly all actives have a fitted effect of over 60% in size
#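 Readout is luciferase luminescence, reflecting NPC1 promoter activation in stably transfected Huh7 cells after 24 h compound exposure at 37 °C in reduced-serum medium with 10% FBS.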
# ELG1 genotox – inducers of genotoxicity in HEK293T ELG1-luciferase cells | HEK293T ELG1-luciferase reporter, luminescence, 16 h | 330,000 compounds, 1.3% hits | Potency, µM (series often up to 46 µM), actives largely listed as activators; further: nearly all actives have a fitted effect of over 60% in size
#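 Reporter readout depends on ELG1 protein level, which increases with genetic stress. After 16 hr compound exposure at 37 °C, luciferase activity was quantified using ONE-Glo.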
# SMN2 splice up – SMN2 splice variant enhancement | AID 1458 | 210,000 compounds, 2.8% hits | HEK293 SMN2-luciferase splicing reporter, luminescence, 30-36 h | Potency, µM (highest dose often 46.1 µM), most hits filed as activators; further: nearly all actives have a fitted effect of over 55% in size
#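 HEK293 cells carry an SMN2 […]–luciferase reporter in which exon 7 inclusion puts luciferase in frame. Cells were plated 10-12 h before compound addition, then incubated 30-36 h at 37C. ONE-Glo luminescence was read; sodium butyrate at 4.5 mM final served as control.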
# FLuc counter – counter-screen for miR-21 project: firefly luciferase inhibitors or activators; P08659; purified FLuc, Km substrates, luminescence inhibition; Potency, µM (top dose mostly 57.5 µM), usual class: inhibitors; 360,000 compounds, 6.9% hits; further: nearly all actives have a fitted effect of over 55% in size
# Target sequence (P08659 whole entry, looked up): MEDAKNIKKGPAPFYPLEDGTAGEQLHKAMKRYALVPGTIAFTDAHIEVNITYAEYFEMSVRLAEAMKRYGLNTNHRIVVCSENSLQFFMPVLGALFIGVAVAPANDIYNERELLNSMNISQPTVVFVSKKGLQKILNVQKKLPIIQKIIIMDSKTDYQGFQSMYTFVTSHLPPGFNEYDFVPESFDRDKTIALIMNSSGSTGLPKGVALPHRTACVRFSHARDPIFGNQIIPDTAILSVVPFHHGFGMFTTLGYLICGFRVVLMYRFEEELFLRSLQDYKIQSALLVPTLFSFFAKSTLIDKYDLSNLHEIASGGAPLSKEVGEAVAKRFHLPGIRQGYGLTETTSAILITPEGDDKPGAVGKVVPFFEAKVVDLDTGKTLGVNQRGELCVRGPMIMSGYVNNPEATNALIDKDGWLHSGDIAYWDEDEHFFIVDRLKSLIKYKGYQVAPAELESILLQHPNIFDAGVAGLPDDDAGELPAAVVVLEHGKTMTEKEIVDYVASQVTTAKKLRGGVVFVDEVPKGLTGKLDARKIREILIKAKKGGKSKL
#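 Biochemical qHTS of compounds, final roughly 60 µM downward over six points, against 10 nM purified firefly luciferase using Km concentrations of substrates (10 uM D-luciferin, 10 uM ATP) in Tris acetate pH 7.5 buffer; luminescence output.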
# Numbers stand for hits; - = inactive; ? = inconclusive; . = no result shown; [ ] = dose if it differs, or a comment. Unless noted, the call rests on the fitted dose curve; in most records, active means well fitted curve in the direction sought with a large enough effect; inconclusive means small, poorly fitted or top-dose-only effect, or another doubt; inactive means no such curve, though single readings can be large; an effect the other way counts as inactive or inconclusive.
SMILES,Rab9 prom act,uPA generation,NPC1 prom act,ELG1 genotox,SMN2 splice up,FLuc counter
CCOc1ccc(OCc2ccc(C(=O)O)o2)cc1,0.28µM,-,?,?,0.89µM,3.4µM
Nc1[nH]n(-c2ccccc2)c(=O)c1N=Nc1ccccc1,3.5µM,-,2.5µM,21µM,.,5.4µM
Cc1ccccc1-c1nc(CS(=O)(=O)CC(=O)NCCCc2ccccc2)c(C)o1,.,.,.,.,-,-
COC(=O)c1ccc(COc2ccc(C(C)(C)C)cc2)o1,0.35µM,-,0.71µM,?,.,17µM
Cc1noc(/C=C/c2nn(C)cc2Cl)c1[N+](=O)[O-],-,4.47µM,-,-,.,?
COc1ccc(C(=O)Nn2c(SCC(=O)NCc3ccco3)nc3ccccc3c2=O)cc1,0.089µM,-,0.32µM,?,?,0.21µM
N#C/C(=C\c1ccc(OCc2ccc(C(=O)O)cc2)cc1)C(=O)N1CCOCC1,2.82µM,-,?,?,1.58µM,16.9µM
O=C(/C=C/c1ccco1)NC(=S)Nc1ccccc1N1CCCC1,-,-,-,-,-,-
CCOC(=O)c1cc(-c2ccc(C)cc2)n(CC(=O)Nc2ccc(OC)c(Cl)c2)c1C,.,.,.,.,-,-
O=C1c2[nH]nc(-c3ccc(F)cc3)c2C(c2ccccc2F)N1c1ccccc1 (stereo not drawn),.,.,.,.,-,-
CC1(C)O[C@@H]2O[C@H]([C@@H]3COC(C)(C)O3)[C@H](N)[C@H]2O1,.,.,.,.,-[9.22 µM],.
COc1ccc(/C=C2\N=C(SC)N(c3ccccc3OC)C2=O)cc1,?,-,-,-,1.26µM,?
N/C(=N\OC(=O)C1CCCCC1)c1ccncc1,-,-,-,-,.,?
COc1ccc2c(c1OC)C(=O)N(c1ccccn1)C2,2.2µM,-,3.2µM,9.2µM,11µM,11µM
COc1ccc(NC(=O)N2CCCc3ccccc32)cc1,-,-,-,-,-,?
c1ccc2c(c1)CCN(c1nc3cc4c(cc3s1)OCCO4)C2,?,-,?,?,.,0.107µM
COc1ccccc1NC(=O)c1ccc(NC(=O)C2CC2C)cc1 (stereo not drawn),.,-,.,-,.,.
Cc1ccnc(NC(=O)c2ccc(N3C(=O)CCC3=O)cc2)c1,?,-,?,-,-,19µM
O=C(Nc1ccc(Br)cc1)c1ccc2c(c1)OCO2,0.71µM,-,1µM,8.2µM,.,2.1µM
CC1=C(C(=O)Nc2ccccc2C)C(c2cccnc2)n2nc(SCc3ccccc3)nc2N1 (stereo not drawn),.,.,.,.,.,-
CCOc1ccccc1N1CSC2=C(C#N)C(c3c(OC)ccc4ccccc34)CC(=O)N2C1 (stereo not drawn),-,?,-,-,-,7.6µM
O=C(NCc1ccccc1)C(C(=O)c1ccc(F)cc1)n1ccccc1=O (stereo not drawn),-,-,-,-,-,-
COc1ccc(N/C=C/C(=O)c2ccccc2)cc1,0.126µM,10µM,0.316µM,0.411µM,.,0.12µM
CCc1ccc(OCc2cc(=O)n3cc(C)sc3n2)cc1,.,.,.,.,-,-
Cc1cs/c(=N\N=C\c2ccccc2)n1Cc1ccco1,-,-,-,-,-,21µM
SMILES,Rab9 prom act,uPA generation,NPC1 prom act,ELG1 genotox,SMN2 splice up,FLuc counter
CCOC(=O)c1cccc(NC(=O)c2cc3sccc3n2C)c1,0.89µM,.,0.35µM,?,14µM,24µM
O=C(Nc1ccc2c(c1)OCCO2)c1c(F)cccc1F,3.16µM,?,2.51µM,3.26µM,12.6µM,6.01µM
O=C(CCS(=O)(=O)c1cc2c(cc1Cl)NC(=O)CO2)NCCc1ccc(Cl)cc1,.,.,.,.,.,-
CCOc1ccc(NC(=O)Cc2coc3ccc(C)cc23)cc1,.,.,.,.,-,-
COc1cccc(CNC(=O)CCCc2c[nH]c3ccccc23)c1,-,-,-,-,.,-
O=C(c1cn(-c2ccccc2)nc1-c1ccc(Cl)s1)N1CCOCC1,-,-,-,-,-,17µM
CC1=NN(c2ccccc2)C(=O)/C1=C/C=C/c1ccc(N(C)C)cc1,-,-,-,-,-,4.8µM
CCCCn1c(SCC(=O)Nc2cccc(OC)c2)nc2ccsc2c1=O,.,.,.,.,.,-
Cc1ccc(C)c(N2CCN(C(=O)c3cc4c(=O)n(Cc5ccco5)ccc4nc3C)CC2)c1,.,.,.,.,.,-
Cc1cc(C)cc(N(CC(=O)NCCc2ccc(Cl)cc2)S(=O)(=O)c2c(C)noc2C)c1,.,.,.,.,-,-
O=[N+]([O-])c1ccc(/C=N/Nc2nc3ccccc3o2)cc1,2µM,-,2µM,?,.,-
N#C/C(=C/c1ccc(N2CCCCC2)o1)c1cccc(F)c1,-,.,-,3.7µM,-,2.1µM
COc1ccc2cc(-c3nc(-c4ccc(N(C)C)cc4)no3)c(=O)oc2c1,.,.,.,.,.,-
Cc1ccc(S(=O)(=O)Oc2ccc(/C=N/NC(=O)c3nn(C)cc3Cl)cc2)cc1,-,-,-,-,-,-
O=C(N/N=C\c1cccc(Cl)c1)c1n[nH]c2c1CCCC2,0.71µM,-,2.5µM,?,13µM,1.7µM
COC(=O)c1ccc(NC(=O)c2cccnc2)cc1,-,?,-,-,.,-
O=c1c2ccccc2nnn1CSc1nnc2sc3ccccc3n12,0.32µM,.,0.4µM,?,2.2µM,1.9µM
CCCOc1ccc(/C=N/Nc2ccccn2)cc1OC,2µM,-,?,?,10µM,3.38µM
COc1cccc(N2CC(NC(=O)c3ccc4c(c3)OCO4)CC2=O)c1 (stereo not drawn),.,.,.,.,.,-
Cc1cccc(-c2noc(Cc3ccc(Cl)cc3)n2)c1,?,-,-,18µM,?,?
Cc1cc(Cl)ccc1OCC(=O)N1CCN(c2ncccn2)CC1,-,.,-,-,-,-
CCn1c(SCC(=O)N/N=C/C(C)=C\c2ccco2)nnc1-c1ccccc1,-,-,-,-,-,13µM
CCc1c(C(=O)Nc2cc(C)ccc2OC)[nH]c(C)c1C(C)=O,-,-,-,?,-,-
O=C1c2ccccc2NC(c2ccccc2Cl)N1N=C1CCCCCC1 (stereo not drawn),-,-,-,?,-[1.84 µM],12µM
Cc1c(N=Nc2c(-c3ccc([N+](=O)[O-])cc3)[nH]n(C(N)=S)c2=O)cccc1[N+](=O)[O-],-,-,-,-,-,?
Cc1cc(C(=O)CSc2nnc(-c3cccs3)o2)c(C)n1-c1ccccc1,-,-,-,-,-,6.75µM
O=C(Oc1ccc2ccccc2c1Br)N1CCCCCC1,0.631µM,-,0.501µM,?,11.2µM,1.35µM
Cc1oc(-c2cccc(C(F)(F)F)c2)nc1CN1CCOCC1,?,-,-,?,.,27µM
Cc1ccc(C(=O)NC(c2ccccc2)C(Cl)Cl)cc1 (stereo not drawn),-,-,-,-,-,21.3µM

# Screening data from PubChem BioAssay.
